Test results reported in PubChem BioAssay AID1159580 (chemical genetic matrix, 2015).
The whole screen tested about 5,500 compounds, of which about 2,000 (36%) were called active. Roughly 18% stayed inconclusive and do not appear here. No stated cut-off is given here; in the data, active means normalized growth mostly below about 0.91 (no sharp cut-off); inconclusive means no clear call, values can overlap the other calls; inactive means mostly above about 0.92. The list shows a part of the results.

Assay: chemical genetic growth profiling, strain panel (AID 1159580);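 further: tested at 20 µM; growth read once vehicle control cultures reached saturation at 30 °C; 1 = growth at the plate median or of vehicle wells; lower values mean less growth of the strain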
Details: growth OD
[1] = S. cerevisiae deletion strains, locus YAL013W, strain DEP1, active compounds read low
[2] = S. cerevisiae deletion strains, locus YDR150W, strain NUM1, active compounds read low
[3] = S. cerevisiae deletion strains, locus YGR078C, strain PAC10, active compounds read low
[4] = S. cerevisiae deletion strains, locus YJR075W, strain HOC1, active compounds read low
[5] = S. cerevisiae deletion strains, locus YMR307W, strain GAS1, active compounds read low
[6] = S. cerevisiae deletion strains, locus YNL128W, strain TEP1, active compounds read low
[7] = S. cerevisiae deletion strains, locus YNL153C, strain GIM3, active compounds read low
[8] = S. cerevisiae deletion strains, locus YNL322C, strain KRE1, active compounds read low
[9] = S. cerevisiae deletion strains, locus YPL055C, strain LGE1, active compounds read low
[10] = S. cerevisiae deletion strains, locus YPL241C, strain CIN2, active compounds read low

Measured: normalized growth

NC(=S)NCCCC(N)C(=O)O (centres undefined)
inactive: [1] 1.01 | S. cerevisiae deletion strains, locus YAL040C, strain CLN3, active compounds read low 1 | S. cerevisiae deletion strains, locus YCL061C, strain MRC1 (second series), active compounds read low 1.01 | [2] 1.01 | S. cerevisiae deletion strains, locus YDR363W, strain ESC2, active compounds read low 1.02 | S. cerevisiae deletion strains, locus YER002W, strain NOP16, active compounds read low 1.02 | [3] 1.01 | [4] 1.02 | [5] 1.01 | [6] 1.03 | [7] 1.01 | S. cerevisiae deletion strains, locus YNL175C, strain NOP13, active compounds read low 1.03 | S. cerevisiae deletion strains, locus YNL197C, strain WHI3, active compounds read low 1.01 | S. cerevisiae deletion strains, locus YNL224C, strain SQS1, active compounds read low 1.02 | [8] 1.02 | S. cerevisiae deletion strains, locus YOR083W, strain WHI5 (second series), active compounds read low 0.994 | [9] 1.03 | [10] 1.01

CCc1cccc(CC)c1N(COC)C(=O)CCl
inactive: [1] 1 | S. cerevisiae deletion strains, locus YBR021W, strain FUR4, active compounds read low 1.01 | S. cerevisiae deletion strains, locus YBR229C, strain ROT2, active compounds read low 1.01 | S. cerevisiae deletion strains, locus YCL029C, strain bik1, active compounds read low 1.02 | S. cerevisiae deletion strains, locus YDL035C, strain GPR1, active compounds read low 1.02 | S. cerevisiae deletion strains, locus YDL074C, strain BRE1, active compounds read low 1.03 | S. cerevisiae deletion strains, locus YDL101C, strain DUN1, active compounds read low 1.01 | S. cerevisiae deletion strains, locus YDL134C, strain PPH21, active compounds read low 1.01 | S. cerevisiae deletion strains, locus YDL185W, strain tfp1, active compounds read low 1.02 | S. cerevisiae deletion strains, locus YDL192W, strain arf1, active compounds read low 1.03 | S. cerevisiae deletion strains, locus YDR101C, strain arx1, active compounds read low 1.02 | [2] 0.995 | S. cerevisiae deletion strains, locus YDR162C, strain NBP2, active compounds read low 0.999 | S. cerevisiae deletion strains, locus YDR318W, strain mcm21, active compounds read low 1.02 | S. cerevisiae deletion strains, locus YDR388W, active compounds read low 1.02 | S. cerevisiae deletion strains, locus YDR502C, strain sam2, active compounds read low 1.02 | S. cerevisiae deletion strains, locus YEL061C, strain CIN8, active compounds read low 1 | S. cerevisiae deletion strains, locus YER110C, active compounds read low 1.01 | S. cerevisiae deletion strains, locus YER155C, strain BEM2, active compounds read low 1 | S. cerevisiae deletion strains, locus YER167W, strain BCK2, active compounds read low 1 | S. cerevisiae deletion strains, locus YGL078C, strain dbp3, active compounds read low 1.02 | S. cerevisiae deletion strains, locus YGL086W, strain mad1, active compounds read low 0.999 | S. cerevisiae deletion strains, locus YGL248W, strain PDE1, active compounds read low 1.01 | [3] 1.01 | S. cerevisiae deletion strains, locus YGR135W, strain pre9, active compounds read low 1.02 | S. cerevisiae deletion strains, locus YGR229C, strain SMI1, active compounds read low 1.02 | S. cerevisiae deletion strains, locus YGR252W, strain gcn5, active compounds read low 1.05 | S. cerevisiae deletion strains, locus YHR030C, strain SLT2, active compounds read low 1 | S. cerevisiae deletion strains, locus YHR079C, strain IRE1 (second series), active compounds read low 1.02 | S. cerevisiae deletion strains, locus YHR094C, strain hxt1, active compounds read low 1.02 | S. cerevisiae deletion strains, locus YHR129C, strain ARP1, active compounds read low 1 | S. cerevisiae deletion strains, locus YHR200W, strain rpn10, active compounds read low 1.02 | S. cerevisiae deletion strains, locus YIL066C, strain RNR3, active compounds read low 1.01 | S. cerevisiae deletion strains, locus YIL073C, strain SPO22, active compounds read low 1.11 | S. cerevisiae deletion strains, locus YIL125W, strain kgd1, active compounds read low 1.01 | S. cerevisiae deletion strains, locus YIR030C, strain dcg1, active compounds read low 1.03 | S. cerevisiae deletion strains, locus YJL095W, strain BCK1, active compounds read low 1.02 | S. cerevisiae deletion strains, locus YJL134W, strain LCB3, active compounds read low 1.01 | S. cerevisiae deletion strains, locus YJL168C, strain set2, active compounds read low 1.03 | S. cerevisiae deletion strains, locus YJL187C, strain SWE1 (second series), active compounds read low 1 | S. cerevisiae deletion strains, locus YJR043C, strain POL32, active compounds read low 1.01 | [4] 1.01 | S. cerevisiae deletion strains, locus YKL009W, strain mrt4, active compounds read low 1.05 | S. cerevisiae deletion strains, locus YKL068W, active compounds read low 0.999 | S. cerevisiae deletion strains, locus YKL085W, strain MDH1 (second series), active compounds read low 1.01 | S. cerevisiae deletion strains, locus YKL085W, strain MDH1, active compounds read low 1.01 | S. cerevisiae deletion strains, locus YKL190W, strain CNB1, active compounds read low 0.992 | S. cerevisiae deletion strains, locus YKR001C, strain vps1, active compounds read low 1.04 | S. cerevisiae deletion strains, locus YLR039C, strain RIC1, active compounds read low 1 | S. cerevisiae deletion strains, locus YLR058C, strain SHM2, active compounds read low 1.01 | S. cerevisiae deletion strains, locus YLR102C, strain apc9, active compounds read low 1.03 | S. cerevisiae deletion strains, locus YLR262C, strain YPT6, active compounds read low 1.02 | S. cerevisiae deletion strains, locus YLR268W, strain sec22, active compounds read low 1.02 | S. cerevisiae deletion strains, locus YLR330W, strain CHS5, active compounds read low 1.01 | S. cerevisiae deletion strains, locus YLR342W, strain FKS1 (second series), active compounds read low 1 | S. cerevisiae deletion strains, locus YLR371W, strain rom2, active compounds read low 1.02 | S. cerevisiae deletion strains, locus YLR418C, strain cdc73, active compounds read low 1.05 | S. cerevisiae deletion strains, locus YML016C, strain PPZ1, active compounds read low 1 | S. cerevisiae deletion strains, locus YML032C, strain rad52, active compounds read low 1.03 | S. cerevisiae deletion strains, locus YML124C, strain tub3, active compounds read low 1.01 | S. cerevisiae deletion strains, locus YMR078C, strain ctf18, active compounds read low 1.02 | S. cerevisiae deletion strains, locus YMR223W, strain ubp8, active compounds read low 1.02 | S. cerevisiae deletion strains, locus YMR263W, strain SAP30, active compounds read low 0.997 | [5] 1.01 | S. cerevisiae deletion strains, locus YNL067W, strain RPL9B, active compounds read low 1 | [6] 1.01 | [7] 1 | S. cerevisiae deletion strains, locus YNL233W, strain BNI4, active compounds read low 1.01 | S. cerevisiae deletion strains, locus YNL250W, strain rad50, active compounds read low 1.02 | S. cerevisiae deletion strains, locus YNL271C, strain bni1, active compounds read low 1.03 | S. cerevisiae deletion strains, locus YNL298W, strain CLA4, active compounds read low 1.03 | S. cerevisiae deletion strains, locus YNL307C, strain MCK1, active compounds read low 1.03 | [8] 1 | S. cerevisiae deletion strains, locus YNR052C, strain pop2, active compounds read low 1.03 | S. cerevisiae deletion strains, locus YOL006C, strain TOP1, active compounds read low 1.05 | S. cerevisiae deletion strains, locus YOL012C, strain htz1 1.33 | S. cerevisiae deletion strains, locus YOL147C, strain pex11, active compounds read low 1.02 | S. cerevisiae deletion strains, locus YOR061W, strain CKA2, active compounds read low 0.999 | S. cerevisiae deletion strains, locus YOR069W, strain VPS5, active compounds read low 0.999 | S. cerevisiae deletion strains, locus YOR136W, strain idh2, active compounds read low 1.02 | S. cerevisiae deletion strains, locus YOR144C, strain elg1, active compounds read low 1.02 | S. cerevisiae deletion strains, locus YOR184W, strain ser1, active compounds read low 1.04 | S. cerevisiae deletion strains, locus YOR316C, strain cot1, active compounds read low 1.03 | [9] 1.02 | [10] 1.01 | S. cerevisiae deletion strains, locus YPR119W, strain clb2, active compounds read low 1.02 | S. cerevisiae deletion strains, locus YPR141C, strain kar3, active compounds read low 1.03 | S. cerevisiae deletion strains, locus YPR163C, strain tif3, active compounds read low 1.03 | S. cerevisiae deletion strains, locus YPR167C, strain met16, active compounds read low 1.02 | S. cerevisiae deletion strains, strain wtn01, active compounds read low 1.01 | S. cerevisiae strains, strain wild type, active compounds read low 1
